Assay results reported in PubChem BioAssay AID430 (Sanford-Burnham Center for Chemical Genomics, 2006).
About 1,100 (1.7%) of roughly 63,000 compounds were called active. What follows is part of a selection rich in actives, with near analogues and random picks from the rest. Entries with a potency or affinity are not part of this list. Values without a mark were called inactive. No stated cut-off is given here; in the data, active means cytotoxicity above about 50%; inactive means the rest.

assay: cytotoxicity in HPDE-C7 cells, cell-based, fluorescence, HTS (AID 430); details: HPDE-C7 pancreatic duct cells viability, at 10 µM, hits give high values;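 further: cells exposed to compound for 48 hours before viability readout; 0% = vehicle and 100% = reference cytotoxic drug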

Q: With COc1ccccc1-c1nnc2n1N=C(C)CS2 as the compound, how does the cytotoxicity read?
A: -3.3%

Q: With COc1ccc2nc3c(cc2c1)c(NC(=O)c1cccs1)nn3CC(C)C as the compound, how does the cytotoxicity read?
A: 50.8% (active)

Q: For CCS(=O)(=O)C(=C(Nc1ccc(OC)cc1)Nc1ccc(OC)cc1)S(=O)(=O)CC, which cytotoxicity is on record?
A: -21.8%

Q: Which cytotoxicity does the source give for CC1CCCCC1NC(=O)C1CCN(S(=O)(=O)c2ccc3c(c2)CCC(=O)N3)CC1 (stereo not drawn) here?
A: -18.5%

Q: Which cytotoxicity does the source give for CCOC(=O)Nc1cc(=O)c2ccccc2o1 here?
A: 53.2% (active)

Q: With Cc1cc(=O)[nH]c(SCc2nc3ccccc3s2)n1 as the compound, how does the cytotoxicity read?
A: 57% (active)

Q: With O=C(NC1CCCCC1)C(c1ccccc1F)N(Cc1ccco1)C(=O)Cn1nnc2ccccc21 (stereo not drawn) as the compound, how does the cytotoxicity read?
A: 63.4% (active)

Q: Which cytotoxicity does the source give for O=C(Nc1ccc(N2CCOCC2)cc1)c1ccc2nc(-c3ccco3)c(-c3ccco3)nc2c1 here?
A: -9.4%

Q: For O=C(NCc1ccco1)c1cc2ccccc2c(=O)o1, which cytotoxicity is on record?
A: -3.4%

Q: For COC(=O)c1cccc(S(=O)(=O)N2CCN(c3nc4ccccc4s3)CC2)c1, which cytotoxicity is on record?
A: -5.4%

Q: For c1ccc(-c2nnc(-c3ccccn3)nn2)nc1, which cytotoxicity is on record?
A: 6.6%

Q: For CC1(C)Cc2c(C#N)c(N3CCN(C(=O)c4ccccc4)CC3)nc(-c3ccco3)c2CS1, which cytotoxicity is on record?
A: 11.4%

Q: Which cytotoxicity does the source give for Cc1ccccc1S(=O)(=O)Cc1ccc(C(=O)N2CCN(c3ccc(F)cc3)CC2)o1 here?
A: -10%

Q: Which cytotoxicity does the source give for COc1ccc2c(c1)C(=O)CC(c1ccccc1F)O2 (stereo not drawn) here?
A: -4.1%

Q: Which cytotoxicity does the source give for Cc1cccc2cc(CN(CC3CCCO3)C(=O)NC3CCCCC3)c(=O)[nH]c12 (stereo not drawn) here?
A: -7.6%

Q: For Cc1nnc(SCc2ccccc2Cl)n1CC1CCCO1 (stereo not drawn), which cytotoxicity is on record?
A: -11.9%

Q: Which cytotoxicity does the source give for CCC(=O)Nc1nc2c(OC)ccc(C)c2s1 here?
A: 4%

Q: Which cytotoxicity does the source give for FC(F)(F)c1cc(-c2ccco2)nc(-n2nc(C(F)(F)F)cc2C2CC2)n1 here?
A: 5.7%

Q: Which cytotoxicity does the source give for OCCN1CCN(c2nc(-c3ccccc3)c3cc(Cl)ccc3n2)CC1 here?
A: 67.2% (active)

Q: With O=C(CN(C(=O)CNC(=O)c1ccco1)c1ccc2c(c1)OCO2)NC1CCCCC1 as the compound, how does the cytotoxicity read?
A: -31.1%

Q: For O=S(=O)(Nc1ccc2c(c1)OCCO2)c1ccc2oc3ccccc3c2c1, which cytotoxicity is on record?
A: 83.9% (active)

Q: Which cytotoxicity does the source give for COCCSc1nnc(NS(=O)(=O)Cc2ccccc2)s1 here?
A: -1.4%

Q: Which cytotoxicity does the source give for Cc1cc(NC(=O)COC(=O)c2cccc(S(=O)(=O)N3CCOCC3)c2)no1 here?
A: -14.7%

Q: For CN1CCN(CC(=O)N(Cc2c(C#N)c3ccccc3n2C)c2ccccc2)CC1, which cytotoxicity is on record?
A: 2.3%

Q: With COC(=O)c1ccc(OC(=O)c2ccc(OC)c(OC)c2)c(OC)c1 as the compound, how does the cytotoxicity read?
A: 4.3%

Q: For COc1ccc(C(c2sc3nc(C)nn3c2O)N2CCC(O)CC2)cc1OC (stereo not drawn), which cytotoxicity is on record?
A: -15.1%

Q: With Cc1ccc2[nH]c(=O)c(CN(CCc3ccccc3)Cc3nnnn3CC3CCCO3)cc2c1 (stereo not drawn) as the compound, how does the cytotoxicity read?
A: 9.4%

Q: With CCC(CC)C(=O)Nc1nnc(-c2cccs2)s1 as the compound, how does the cytotoxicity read?
A: 5%

Q: For O=S(=O)(c1ccc2ccccc2c1)N(CC(O)CN1CCOCC1)c1ccccc1 (stereo not drawn), which cytotoxicity is on record?
A: -8%

Q: For CCCn1c(CNc2ccccc2O)nc2ccccc21, which cytotoxicity is on record?
A: 14.5%

Q: For CCOc1cccc(/C(O)=C2/C(=O)C(=O)N(CCOC)C2c2ccc(C)o2)c1 (stereo not drawn), which cytotoxicity is on record?
A: -8%

Q: For CCOc1ccc(-c2cc(C(=O)N3CCN(C)CC3)c3ccccc3n2)cc1, which cytotoxicity is on record?
A: -8.5%

Q: Which cytotoxicity does the source give for CCC(=O)N1c2ccccc2NC2=C(C(=O)CC(c3ccco3)C2)C1c1ccco1 (stereo not drawn) here?
A: -3.7%

Q: For CCCCCCc1cc2cc(C(=O)NC)c(=N)oc2cc1O, which cytotoxicity is on record?
A: 19.4%

Q: With O=C(Cn1nnc2ccccc2c1=O)NC1CCCc2ccccc21 (stereo not drawn) as the compound, how does the cytotoxicity read?
A: -10.4%

Q: With O=C(OC1CCCCC1)c1ccc(NC(=O)c2ccco2)cc1 as the compound, how does the cytotoxicity read?
A: 58.1% (active)

Q: With Cc1cc(C)c2c(CN3CCN(C)CC3)cc(=O)oc2c1 as the compound, how does the cytotoxicity read?
A: -8.5%

Q: Which cytotoxicity does the source give for COc1cccc(C2=NOC(C(=O)NCc3ccccc3)C2)c1 (stereo not drawn) here?
A: 61.7% (active)

Q: With OCCN(CC(O)Cn1ccc2ccccc21)CC(O)Cn1ccc2ccccc21 (stereo not drawn) as the compound, how does the cytotoxicity read?
A: -4.1%

Q: With CCCC(N)CCCCCC(=O)O (stereo not drawn) as the compound, how does the cytotoxicity read?
A: -2.3%

Q: Which cytotoxicity does the source give for N#CC1=C(N)Oc2c(ccc3cccnc23)C1c1cccnc1 (stereo not drawn) here?
A: 62.4% (active)

Q: For COc1ccccc1NC(=O)CN(c1ccc(C)cc1)S(=O)(=O)c1c(C)n[nH]c1C, which cytotoxicity is on record?
A: 4.4%

Q: For COc1ccc(C)cc1S(=O)(=O)N(CC(=O)N1CCOCC1)Cc1ccccc1, which cytotoxicity is on record?
A: -1.7%

Q: With COc1ccc([C@@H]2[C@H]3CN(C(C)=O)CC=C3C(C#N)=C(N)C2(C#N)C#N)c2ccccc12 as the compound, how does the cytotoxicity read?
A: -8.9%

Q: Which cytotoxicity does the source give for O=C1CC(c2cccc(Cl)c2)Cc2nc(N3CCN(c4ccccc4)CC3)ncc21 (stereo not drawn) here?
A: 51.4% (active)

Q: With CCN(C(C)=O)c1nnc(CSc2nc3ccccc3s2)s1 as the compound, how does the cytotoxicity read?
A: 12.1%

Q: Which cytotoxicity does the source give for CCOc1ccc(-c2cc(CCCC(=O)NCc3cccnc3)no2)cc1 here?
A: -0.4%

Q: With COc1ccc(-c2cc(=O)n(-c3nc4ccccc4[nH]3)[nH]2)cc1 as the compound, how does the cytotoxicity read?
A: 35%

Q: For O=C(NCc1ccco1)c1cccc(NC(=O)c2ccccc2)c1, which cytotoxicity is on record?
A: 10.1%

Q: Which cytotoxicity does the source give for CC(C)CC(=O)Nc1ccc(-c2cn3ccsc3n2)cc1 here?
A: 51.9% (active)

Q: For C=CCOc1nc2c(c(=O)n(Cc3ccc(Cl)cc3)c(=O)n2C)n1C, which cytotoxicity is on record?
A: 6.6%

Q: For CCN(CC)C(=O)CSC1=Nc2ccccc2C2=NC(Cc3c[nH]c4ccccc34)C(=O)N12 (stereo not drawn), which cytotoxicity is on record?
A: -6.1%

Q: With CCc1nc(N2CCN(C(=O)c3ccccc3)CC2)c(C#N)c2c1COC(C)(C)C2 as the compound, how does the cytotoxicity read?
A: -1%

Q: Which cytotoxicity does the source give for Cc1ccc2c(c1)[nH]c1c(N3CCN(Cc4ccc5c(c4)OCO5)CC3)ncnc12 here?
A: -17.1%

Q: With CCOC(=O)N1CCN(C(=O)c2cn(-c3ccc(C)c(C)c3)c(=O)c3ccccc23)CC1 as the compound, how does the cytotoxicity read?
A: -9.4%

Q: Which cytotoxicity does the source give for Cc1ccc(-c2nn3c(C)nnc3s2)cc1NC(=O)c1ccc(Br)o1 here?
A: -10.8%

Q: Which cytotoxicity does the source give for Cc1cccc(-c2nnc(NC(=O)c3ccc(Cl)cc3)o2)c1 here?
A: 79.5% (active)

Q: With CC(C)(C)C1CCc2c(sc(NC(=O)c3cc(C4CC4)on3)c2C#N)C1 (stereo not drawn) as the compound, how does the cytotoxicity read?
A: 30.3%

Q: With O=C(CCN1CCc2ccccc21)c1ccc2c(c1)OCCO2 as the compound, how does the cytotoxicity read?
A: 1.9%

Q: Which cytotoxicity does the source give for COc1ccc(C)cc1NC(=O)C1CCCN(S(=O)(=O)c2cnc[nH]2)C1 (stereo not drawn) here?
A: 11.5%

Q: For CCCCn1c(NC(=O)c2ccccc2)c(C#N)c2nc3ccccc3nc21, which cytotoxicity is on record?
A: 101% (active)

Q: For Cc1ccccc1-n1nnnc1-c1ccccc1, which cytotoxicity is on record?
A: -2.5%

Q: Which cytotoxicity does the source give for O=C(CSc1nnc(NCc2ccccc2)s1)c1ccco1 here?
A: -4.8%

Q: For CC1(C)CC(=O)C2=C(C1)NC(SCC(=O)Nc1ccccc1)=C(C#N)C21CCCCC1, which cytotoxicity is on record?
A: -19.2%

Q: Which cytotoxicity does the source give for CCCCn1c2nc3ccccc3nc2c2c(=O)n(C(C)CC)cnc21 (stereo not drawn) here?
A: -10.4%

Q: With COC(=O)c1ccc(Oc2nc(C)cc(Oc3ccccc3)n2)cc1 as the compound, how does the cytotoxicity read?
A: -4.8%

Q: Which cytotoxicity does the source give for Nc1nc(-c2ccccc2Br)cs1 here?
A: 11.7%

Q: For CCC(NC(C)C)C(O)c1ccc(O)c(O)c1 (stereo not drawn), which cytotoxicity is on record?
A: 15.3%

Q: Which cytotoxicity does the source give for CN1CCN(C2=NC3(CCCC3)C(C#N)C(=O)N2)CC1 (stereo not drawn) here?
A: 23.5%

Q: Which cytotoxicity does the source give for CCc1nnc(NC(=O)c2ccc(S(=O)(=O)N(CC(C)C)CC(C)C)cc2)o1 here?
A: 48.8%

Q: With NC1=NC2(CCC(c3ccccc3)CC2)n2c(nc3ccccc32)N1 (stereo not drawn) as the compound, how does the cytotoxicity read?
A: 77.1% (active)

Q: Which cytotoxicity does the source give for COc1ccc(C2=NOC(C(=O)NCc3ccc(F)cc3)C2)cc1 (stereo not drawn) here?
A: 63.5% (active)

Q: Which cytotoxicity does the source give for OCC1OC(n2nc3ccccc3n2)C(O)C(O)C1O (stereo not drawn) here?
A: -4.3%

Q: Which cytotoxicity does the source give for Cc1ccc2[nH]c3c(c2c1)CN(C(=O)CN1CCN(c2ccccc2F)CC1)CC3 here?
A: 14.7%

Q: For COc1cccc(-c2nnc(NC(=O)c3cccc(F)c3)o2)c1, which cytotoxicity is on record?
A: 61.8% (active)

Q: With COc1cccc2sc(Nc3nnc(-c4ccccc4Cl)o3)nc12 as the compound, how does the cytotoxicity read?
A: 52.9% (active)

Q: With Cc1cccc(OCCC(=O)Nc2ccc(S(=O)(=O)N3CCCC3)cc2)c1 as the compound, how does the cytotoxicity read?
A: -7%

Q: With COc1ccc(C(=O)CSC2=C(C#N)C3(CCCCC3)C(C#N)=C(N)N2)cc1 as the compound, how does the cytotoxicity read?
A: 22.5%

Q: For CC(=O)O[C@@]12CO[C@@H]1C[C@H](O)[C@@]1(C)C(=O)[C@H](O)C3=C(C)[C@@H](OC(=O)[C@H](O)[C@@H](NC(=O)OC(C)(C)C)c4ccccc4)C[C@](O)([C@@H](OC(=O)c4ccccc4)[C@H]21)C3(C)C, which cytotoxicity is on record?
A: 51.5% (active)

Q: Which cytotoxicity does the source give for CCCCSc1nc2c(cnn2-c2ccc(F)cc2)c(=O)[nH]1 here?
A: -30.5%

Q: Which cytotoxicity does the source give for O=C(O)c1ccc2c3c(ncnc13)-c1ccccc1C2=O here?
A: 75.6% (active)

Q: With C=CCn1c(N)c(C(=O)OCCC)c2nc3ccccc3nc21 as the compound, how does the cytotoxicity read?
A: 5.2%

Q: Which cytotoxicity does the source give for O=C(CN1CCN(c2ccccn2)CC1)Nc1ccc(OCc2ccccc2)cc1 here?
A: 3.7%

Q: Which cytotoxicity does the source give for COC(=O)CSc1nc2ccc(NC(C)=O)cc2s1 here?
A: -5.9%

Q: With CCOC(=O)c1cccc(NC(=O)CSc2nnc(-c3ccncc3)n2CCCOC)c1 as the compound, how does the cytotoxicity read?
A: -11.4%

Q: For c1ccc2nc3c(nc2c1)sc1nc2ccccc2n13, which cytotoxicity is on record?
A: -6.8%

Q: With CC1CN(S(=O)(=O)c2ccc(C(=O)Nc3nnc(-c4ccc5c(c4)CCCC5)o3)cc2)CC(C)O1 (stereo not drawn) as the compound, how does the cytotoxicity read?
A: 41.7%

Q: With COc1ccc(-c2nnc(-c3ccc(N)cc3)o2)cc1 as the compound, how does the cytotoxicity read?
A: 2.5%

Q: With O=C(CN1CCN(c2ccccc2)CC1)Nc1cccc(C(F)(F)F)c1 as the compound, how does the cytotoxicity read?
A: -4.7%

Q: For O=S(=O)(/C=C/c1ccccc1)n1cnc2ccccc21, which cytotoxicity is on record?
A: 22.4%

Q: For CC(=O)Nc1nc(C)nc(-c2ccccc2)c1C(C)=O, which cytotoxicity is on record?
A: -1.8%

Q: With CC(=O)c1c(C)[nH]c(C(=O)N2CCc3ccccc32)c1C as the compound, how does the cytotoxicity read?
A: 1.3%

Q: With NS(=O)(=O)c1ccc(Nc2nc(-c3ccc(O)cc3)cs2)cc1 as the compound, how does the cytotoxicity read?
A: -1.2%

Q: With Cc1ccc(C(=O)C2=C(O)C(=O)N(c3ncccn3)C2c2ccc(Cl)cc2)o1 (stereo not drawn) as the compound, how does the cytotoxicity read?
A: 68.3% (active)

Q: With O=C(Nc1nc(-c2ccncc2)cs1)c1ccco1 as the compound, how does the cytotoxicity read?
A: 9.1%

Q: Which cytotoxicity does the source give for CCCCN(C(=O)NC(=O)Nc1c(C)cc(C)cc1C)S(C)(=O)=O here?
A: 4.6%

Q: For C(=N\n1cnnc1)/c1cn(-c2cccs2)nc1-c1ccccc1, which cytotoxicity is on record?
A: -5.7%

Q: With CCNc1ccc2c(Cl)cc(=O)oc2c1 as the compound, how does the cytotoxicity read?
A: -2%
